# From PubChem BioAssay AID1458 (National Center for Advancing Translational Sciences (NCATS), 2008)
# Out of some 210,000 compounds screened, about 5,900 (2.8%) were called active. Roughly 5% stayed inconclusive and do not appear here. For the sample, actives were picked, then their nearest neighbours and some compounds at random. A number with no mark means an inactive call. Calls come from the whole dose curve; as a rule, active = well fitted activation curve with a large enough effect; inconclusive = small, poorly fitted or top-dose-only effect; inactive = no such curve, though single readings can be large or run the other way.
# Test: qHTS Assay for Enhancers of SMN2 Splice Variant Expression; note: nearly all actives have a fitted effect of over 55% in size; for activity change, positive = activation: % of control where 0% means no effect
# Conditions: HEK293 SMN2-luciferase splicing reporter, luminescence, 30-36 h; series mostly up to 46.1 µM; activity change, positive = activation: at the top concentration
# From the text: NIH Chemical Genomics Center [NCGC] NIH Molecular Libraries Probe Production centers Network [MLPCN] MLPCN Grant: R03 MH084179-01 Assay Submitter (PI): Elliot Androphy NCGC Assay Overview: Spinal muscular atrophy (SMA) is caused by insufficient levels of the survival motor neuron protein SMN. The SMN locus on chromosome 5q13 contains two inverted copies of SMN called SMN1 and SMN2 which are 99% identical at the amino acid level. SMN1 is a fully functional protein and SMN2 skips exon 7 90% of the time. Skipping of exon 7 produces non-functional protein product. 10% of the SMN2 protein includes exon 7 and is fully functional. In the SMA disease state, mutations in the SMN1 locus are the cause of the disease state. Because only 10% of SMN2 is of the fully functional form, it is not sufficient to overcome the deficiency produced by the loss of the SMN1 product. A therapy that either increase the amount of SMN2 product made or to increase the inclusion of exon 7 has been proposed for the treatment of SMA. We have designed an assay to identify small molecules that can increase the amount of functional SMN2 product by appending a luciferase reporter gene after the native SMN2 gene, such that inclusion of exon 7 in the expressed product places the luciferase sequence in frame, thus generating functional luciferase enzyme.
# NCGC Assay Protocol Summary: This screen utilizes a luciferase reporter gene assay, combining the promoter and splicing based cassettes in tandem with the major portion of the native SMN2 cDNA, and then transfected into HEK293 cells. Compounds that increase luciferase signal presumably enhance expression of the functional SMN2 splice variant. Passaging media contained DMEM w/ glutamax (+phenol red) 10% FCS, 1x pen/strep, 200 ug/ml hygro, 1x sodium pyruvate. Assay media contained DMEM w/ glutamax (-phenol red) 10% FCS, 1x pen strep, 1x pyruvate Sequence, Parameter, Value, Description (1) Cells, […], 2000 cells/well, 1536 TC treated White solid bottom plate (2) Time, 10-12 hours, 37C 5% CO2 (3) Compound, 23 nl, MLSMR Library (4) Control Compound, 23 nL, Sodium butyrate st 4.5mM (final) conc (5) Time, 30-36 hours, 37C 5% CO2 (6) Reagent, 3 ul, One Glo (TM) from Promega (7) Time, 5-15 minutes, Room temp (8) Detector, Viewlux: luminescent read, 60 second integration, high speed 2x binning Keywords: Spinal muscular atrophy, SMA, SMN2, high throughput screening, MLSMR, MLPCN, NIH Roadmap, qHTS and NCGC
# Potency is the fitted concentration of half-maximal effect.
SMILES,"activity change, positive = activation",Potency
Cc1ccc2nc(-c3cccc(Br)c3)cc(C(=O)Nn3cnnc3)c2c1,–,12.6 µM (active)
NC(=O)COC(=O)/C=C/c1ccc2ccccc2n1,4.91%,–
Cc1ccc(NC(=S)NCc2ccccc2Cl)c(C)c1,12.2%,–
CCn1cc(C(=O)NCc2ccccc2)c(=O)c2cc(S(=O)(=O)N3CCCCC3)ccc21,0.829%,–
Cc1cc(NC(=O)c2ccc(-c3ccc(Cl)cc3)o2)cc(-c2nc3ncccc3o2)c1O,-0.868%,–
O=C(NNC(=O)c1ccc(Cl)cc1Cl)c1cccs1,–,12.6 µM (active)
CCCOC(=O)c1cc2ccccc2oc1=O,-9.46%,–
Cc1cc(C)nc(N/N=C/c2c(C)oc3ccccc23)n1,-2.55%,–
COc1ccc(CCNC(=O)c2cn(C)c3ccc(S(=O)(=O)N(C)C4CCCCC4)cc3c2=O)cc1OC,3.49%,–
Cc1ccc(N/N=C2\COC(C)(C)CC2=O)cc1,–,11.2 µM (active)
CCOC(=O)N1CCc2c(sc3c2c(=O)n(Cc2ccccc2)c(=O)n3CC(=O)Nc2cccc(C)c2)C1,3.36%,–
CCOc1ccc(S(=O)(=O)N(CC(=O)NCCSCc2ccc(C)cc2)c2ccccc2)cc1,-13.4%,–
COc1cc(Nc2nc(-c3ccc(OC)c(OC)c3)nc3ccccc23)cc(OC)c1,-30%,–
COc1ccc(C=Nc2cccc3ncccc23)cc1,7.26%,–
COC(=O)CCC(=O)N1CCCC(CO)(Cc2ccccc2)C1 (configuration not stated),–,14.1 µM (active)
O=C(Nc1cccc(-c2nnc(-c3ccccc3)o2)c1)C1CCCO1 (configuration not stated),29.6%,–
COC(=O)c1cn(-c2ccccc2)nc1-c1cccnc1,-22%,–
COc1ccc(-c2c3c(=O)n(C)c(=O)n(C)c3c3c(C)nc4ccccc4n23)cc1,7.52%,–
COc1ccc(NC(=O)CCN2CCN(CCO)CC2)cc1,1.23%,–
Cc1noc(C)c1/C=N/Nc1ccc2ccccc2n1,–,14.1 µM (active)
CC1CCN(c2nc3ccc(C(=O)N4CCN(c5ccccc5)CC4)cc3s2)CC1,-60.9%,–
Cc1cccc(N2CCN(C(=O)c3oc(=O)c4ccccc4c3-c3ccccc3)CC2)c1C,-0.849%,–
CC(C)c1ccc(C(=O)NCCCc2ccccc2)cc1,–,14.1 µM (active)
Cc1ccc(CCNC(=O)Cn2c(-c3cccs3)cc3cc(F)ccc32)cc1,-4.22%,–
Cc1ccc(Cn2c(C)c3cnn(CC(=O)NCc4ccccc4)c(=O)c3c2C)cc1,-1.41%,–
Cc1ccc(-c2noc(CC(c3ccccc3)c3ccccc3)n2)cc1,-73.8%,–

SMILES,"activity change, positive = activation",Potency
COc1ccc2c(c1)C(c1cccs1)=NNC(c1cccnc1)=N2,-4.02%,–
CCOC(=O)c1nn(-c2cccc(C)c2)cc1C(=O)c1ccccc1,–,10 µM (active)
COC(=O)c1ccccc1NC(=O)c1ccc(COc2ccccc2Cl)o1,-4.75%,–
Cc1ccc(C)c(Cn2c(=O)n(CCC(=O)NCc3ccc4c(c3)OCO4)c(=O)c3sccc32)c1,-7.25%,–
Cc1ccc(-c2nn(CCC(=O)Nc3ccc(Cl)c(Cl)c3)c(=O)c3ccccc23)cc1,-7.8%,–
O=C(COc1ccccc1)N1CCc2ccccc2C1,3.79%,–
Cc1cccc(-n2c(C)cc(/C=N/NC(N)=S)c2C)c1,2.47%,–
CC(=O)Nc1ccn(Cc2c(F)cccc2Cl)n1,1.25%,–
COc1ccc2c(c1)CCc1c(C(=O)Nc3cc(C)ccc3O)noc1-2,21.9%,–
CN(c1ccccc1)S(=O)(=O)c1ccc(Cl)c(C(=O)NCCc2c[nH]c3ccccc23)c1,-16.4%,–
CCOc1ccc(/C=C(\C#N)c2nc3ccccc3c(=O)[nH]2)cc1OC,6.78%,–
N#CC(=C1CCCC1)c1nc(-c2ccc(Cl)cc2)cs1,37.8%,–
CN(C)c1ccnc2sc(C(=O)c3ccccc3)c(N)c12,–,14.1 µM (active)
Cc1oc(C)c2c(=O)cc(-c3ccc4c(c3)OCO4)cc(OC(=O)c3ccc(Cl)cc3)c12,2.7%,–
COc1ccc(N=Cc2c(O)[nH]c3ccccc23)cc1OC,–,14.1 µM (active)
COc1ccc2[nH]c(=O)c(-c3noc(-c4ccc(F)cc4)n3)cc2c1,17%,–
Fc1cccc(-n2ncc3c2ncn2nc(-c4ccccc4Cl)nc32)c1,11.6%,–
COc1cccc(-c2nnc(SCC(=O)N3CCC(C)CC3)o2)c1,9.23%,–
COc1cccc2sc(Nc3nc(C)c(C(C)=O)s3)nc12,–,7.94 µM (active)
O=c1ccn([C@@H]2O[C@H](COP(=O)(O)OP(=O)(O)OP(=O)(O)O)[C@@H](O)[C@H]2O)c(=O)[nH]1,-3.68%,–
O=C(Cn1c(=O)n(Cc2ccccc2)c(=O)c2sc3ccccc3c21)Nc1ccccc1F,-17.9%,–
CCc1ccccc1NC(=O)N1CCC2(CC1)Oc1ccccc1C(=O)N2Cc1ccccc1F,2.64%,–
Cc1ccc2nc(-c3ccc(O)cc3)c(Nc3ccc4c(c3)OCO4)n2c1,-7.48%,–
C/C(=N\Nc1ncc(Cl)cc1Cl)c1cccs1,–,11.2 µM (active)
NC(=S)N/N=C/c1ccc([N+](=O)[O-])cc1,-8.3%,–
Nc1nc2c(ncn2[C@@H]2O[C@H](COP(=O)(O)OP(=O)(O)OP(=O)(O)O)[C@@H](O)C2O)c(=O)[nH]1 (some centres not stated),1.43%,–
